Reference: paper PMC5540273 (PLoS ONE, 2017)

Columns and labels:
Conditions in all cases: concentration: 1 μM, replicates: in singlicate; n = 1
[1] = test system: SGK2
[2] = test system: SGK3
[3] = test system: SGK
[4] = test system: SIK2
[5] = test system: SIK
[6] = test system: SLK
[7] = test system: T1, SNARK
T1 construct: gene NUAK2

[8] = test system: SNRK
[9] = test system: SRC
[10] = test system: SRMS
[11] = test system: SRPK1
[12] = test system: SRPK2
[13] = test system: SRPK3
[14] = test system: STK16
[15] = test system: STK33
[16] = test system: STK35
[17] = test system: STK36
[18] = test system: STK39
[19] = test system: SYK
[20] = test system: SgK110
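Further: KINOMEscan kinase panel screen.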

Structure (SMILES) | %Inh [1] [%] | %Inh [2] [%] | %Inh [3] [%] | %Inh [4] [%] | %Inh [5] [%] | %Inh [6] [%] | %Inh [7] [%] | %Inh [8] [%] | %Inh [9] [%] | %Inh [10] [%] | %Inh [11] [%] | %Inh [12] [%] | %Inh [13] [%] | %Inh [14] [%] | %Inh [15] [%] | %Inh [16] [%] | %Inh [17] [%] | %Inh [18] [%] | %Inh [19] [%] | %Inh [20] [%]
COc1cccc(-n2cnc3c(N)ncnc32)c1 [SKF-97416] | 8 | 0 | 44 | 0 | 0 | 2 | 5 | 20 | 13 | 22 | 2 | 6 | 0 | 16 | 12 | 0 | 0 | 29 | 4 | 0
Nc1nc(-c2ccccc2F)c(-c2ccnc3ccccc23)s1 [GW560459] | 1 | 5 | 15 | 0 | 0 | 4 | 8 | 0 | 0 | 0 | 25 | 0 | 0 | 7 | 0 | 0 | 0 | 1 | 32 | 0
Cc1ccc(Oc2ccc(Nc3ncnc4cc[nH]c34)cc2C)cn1 | 5 | 5 | 12 | 0 | 21 | 10 | 6 | 32 | 16 | 22 | 0 | 0 | 0 | 27 | 0 | 0 | 13 | 15 | 11 | 0
Cc1cccc(-c2nc(Nc3ccc4c(cnn4C)c3)c3ccccc3n2)n1 [GW876731] | 37 | 3 | 0 | 0 | 0 | 2 | 21 | 0 | 11 | 0 | 0 | 0 | 0 | 5 | 0 | 0 | 2 | 33 | 24 | 6
COc1ccc(-c2cc3c(C)nc(N)nc3n([C@H]3CC[C@H](OCCO)CC3)c2=O)cn1 | 0 | 17 | 0 | 5 | 18 | 0 | 0 | 0 | 8 | 1 | 0 | 0 | 0 | 0 | 0 | 8 | 0 | 0 | 1 | 25
Cc1nc(N(C)[C@H]2CN(C(=O)CC#N)CC[C@H]2C)c2cc[nH]c2n1 | 7 | 0 | 25 | 0 | 6 | 1 | 1 | 0 | 11 | 2 | 26 | 0 | 1 | 0 | 0 | 0 | 0 | 0 | 0 | 0
O=C(Nc1n[nH]c2nc(-c3ccccc3)c(Cl)cc12)C1CC1 [SB-734909] | 5 | 12 | 9 | 27 | 0 | 15 | 0 | 33 | 0 | 0 | 0 | 27 | 15 | 1 | 0 | 32 | 6 | 0 | 0 | 23
CCC(=O)c1c(-c2ccccc2)c2cc(Cl)ccc2c(=O)n1Cc1cc(S(C)(=O)=O)n(CC(N)=O)n1 | 0 | 0 | 0 | 2 | 0 | 0 | 0 | 0 | 0 | 0 | 0 | 0 | 0 | 16 | 17 | 0 | 0 | 0 | 9 | 0
COc1ccc(-c2coc3ccc(-c4nnc(SCc5cccc(C#N)c5)o4)cc23)cc1 | 0 | 21 | 0 | 0 | 17 | 18 | 30 | 18 | 3 | 0 | 0 | 0 | 0 | 20 | 0 | 26 | 8 | 0 | 14 | 10
CCS(=O)c1ccc(-c2coc3ccc(-c4nnc(C)o4)cc23)cc1 (stereo not drawn) | 13 | 23 | 7 | 5 | 13 | 0 | 30 | 0 | 0 | 0 | 0 | 0 | 5 | 22 | 0 | 0 | 2 | 28 | 13 | 5
COc1cc(Nc2nccc(N3CCC(NC(=O)C(C)c4ccc(Cl)cc4)C3)n2)cc(OC)c1OC (stereo not drawn) [GSK1379757] | 0 | 0 | 0 | 0 | 1 | 1 | 19 | 0 | 13 | 0 | 26 | 3 | 52 | 39 | 0 | 0 | 0 | 0 | 20 | 0
COc1ccc(-c2cc3c(C)nc(N)nc3n([C@H]3CC[C@H](O)CC3)c2=O)cn1 | 0 | 0 | 0 | 0 | 0 | 0 | 0 | 0 | 0 | 0 | 21 | 0 | 0 | 0 | 0 | 0 | 0 | 0 | 0 | 0
O=C(Nc1ccc2c(c1)OCO2)NC1CCN(c2ccnc(NCc3ccc(F)cc3)n2)CC1 [GSK1379859] | 0 | 0 | 0 | 0 | 0 | 12 | 0 | 0 | 17 | 0 | 28 | 0 | 0 | 7 | 0 | 0 | 0 | 0 | 16 | 0
Cc1ccc(-c2ccc3c(ccc4sc5c(c43)NC[C@@H](C)N=C5N(C)C)n2)cn1 | 0 | 0 | 0 | 0 | 3 | 0 | 0 | 0 | 0 | 0 | 0 | 6 | 25 | 0 | 0 | 0 | 0 | 0 | 0 | 14
CCc1ccc(-c2ccc3c(c2)-c2nn(C)cc2S(=O)(=O)N3C)cc1 | 0 | 0 | 0 | 0 | 0 | 12 | 0 | 0 | 0 | 46 | 0 | 0 | 0 | 0 | 2 | 0 | 0 | 0 | 27 | 12
FC(F)(F)c1ccc(-c2ncn(CCCN3CCOCC3)c2-c2ccncc2)cc1 [SB-217780] | 25 | 0 | 5 | 0 | 0 | 0 | 0 | 18 | 0 | 0 | 0 | 6 | 6 | 9 | 0 | 0 | 10 | 19 | 0 | 0
COc1cc(OC)cc(-c2cc3cnc(N)nc3nc2NC(=O)NC(C)(C)C)c1 | 0 | 17 | 0 | 0 | 6 | 0 | 0 | 1 | 0 | 0 | 47 | 0 | 0 | 0 | 0 | 0 | 0 | 0 | 0 | 0
COC(=O)c1c(-c2ccccc2)c2cc(Br)ccc2c(=O)n1Cc1ccc(S(C)(=O)=O)cc1 | 21 | 23 | 14 | 0 | 22 | 0 | 20 | 11 | 8 | 0 | 0 | 0 | 1 | 38 | 2 | 0 | 10 | 2 | 0 | 6
Cc1cccc(-c2cc(-c3c[nH]nc3-c3ccccn3)ccn2)c1 [GW679395] | 6 | 0 | 0 | 0 | 0 | 0 | 0 | 0 | 53 | 0 | 3 | 0 | 0 | 21 | 0 | 0 | 64 | 30 | 16 | 64
COc1cc2ncn(-c3cc(OCCCc4ccccc4)c(C(N)=O)s3)c2cc1OC [GSK205189] | 0 | 0 | 0 | 0 | 2 | 79 | 0 | 0 | 0 | 0 | 27 | 0 | 7 | 13 | 0 | 15 | 0 | 0 | 21 | 0
CCCC(=O)Nc1n[nH]c2ncc(-c3cccc4ccccc34)cc12 [SB-642057] | 0 | 26 | 0 | 0 | 0 | 14 | 0 | 0 | 0 | 4 | 16 | 0 | 0 | 24 | 0 | 4 | 0 | 6 | 0 | 0
